Shown are actives, neighbours in structure and some others; about 2.7% of the full set was active somewhere.
HIF-2a block – HIF-2a reporter inhibitors, primary screen, luminescence, 786-0 RCC cells; 0.72% of 360,000 active; 786-0 RCC cells HIF-2a reporter, luciferase luminescence, overnight; inhibition, % at 18.8 µM;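 active = inhibition of the luminescence signal of 40% or more relative to plate controls, in a single-dose primary screen at 18.75 µM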
MITF TRPM1 inh – inhibitors of MITF-dependent TRPM1 promoter reporter, primary screen, cell-based, SK-MEL-5, single point, luciferase; inhibition, % at 12.5 µM; 0.83% of 330,000 active; SK-MEL-5 TRPM1 promoter luciferase, 24 h; AID 488899, 2010;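 active = mean inhibition across replicates of 60% or more, whatever share of single replicates reaches that level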
CF NFkB inh – inhibitors of PAF-induced NF-kB signaling, primary screen, cell-based, GFP fluorescence, uHTS | KKLEB NF-kB-GFP reporter, GFP fluorescence overnight | inhibition, % at 5 µM | 0.86% of 360,000 active | AID 588850, 2011;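 active = at least 50% inhibition at 5 µM, scaled per plate between neutral and stimulator controls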;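 note: PAF is a Pseudomonas aeruginosa culture filtrate used as stimulus; plate controls were PAF-stimulated DMSO wells for no effect and unstimulated DMSO wells for full effect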
KKLEB cytotox – cytotoxicity in KKLEB CF airway cells, primary screen, cytotoxicity control for CF NF-kB inhibitor project, cell-based, uHTS, fluorescence assay plates; KKLEB CF airway cells viability, ATPlite luminescence, overnight; hits give low values; cells stimulated with P. aeruginosa culture filtrate; activity change (cytotoxicity), % at 5 µM; 0.36% of 360,000 active; AID 602141, 2011;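 active = corrected activity change at or below -50% at 5 µM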
Peg3 prom inh – Peg3 promoter-driven luciferase inhibitors, primary screen, cell-based, HeLa, luciferase luminescence; HeLa PEG-Prom luciferase reporter, overnight; inhibition, % at 20 µM; 1.7% of 360,000 active; AID 588405, 2011;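 active = inhibition of at least 50% at 20 µM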
Shn3 3UTR inh – reduction of Shn3 3'UTR firefly luciferase signal, primary screen, Schnurri-3 inhibitor project, cell-based, Clone20 osteoblasts, set 2 | Clone20 osteoblast Shn3 3'UTR firefly luciferase, 24 h | inhibition, % at 12.5 µM | 0.52% of 360,000 active;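 active = mean inhibition of at least 75% with every replicate also reaching 75%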;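 note: 0% = median of neutral control wells and 100% = pilot-screen positive control compound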
Active calls of the source: *; u = inconclusive; x = not tested or not shown.

SMILES	HIF-2a block	MITF TRPM1 inh	CF NFkB inh	KKLEB cytotox	Peg3 prom inh	Shn3 3UTR inh
O=S(=O)(Nc1ccc(O)c2ccccc12)c1ccc(F)cc1	9	29	84*	0	-8	24
O=C(Nc1ccccc1)c1ccccc1Oc1ccc(C(F)(F)F)cc1[N+](=O)[O-]	6	7	-4	4	56*	3
O=C(NC1CCS(=O)(=O)C1)c1cccc(Br)c1 (configuration not stated)	1	0	18	-3	4	-1
CC(=O)c1cccc(CN2CCC(C(=O)Nc3cccc(-c4ccn[nH]4)c3)CC2)c1	-7	0	-21	0	-11	5
Clc1ccc(-c2csc3ncnc(NCCN4CCOCC4)c23)cc1	22	1	44	-13	14	11
O=C(Nc1nc(-c2ccccn2)cs1)c1ccccc1-n1cnnn1	-22	65*	15	-16	33	95*
Cc1ccnc(NC(=O)CCC(=O)c2cccs2)c1	51*	41	0	-26	21	40
CC(c1ccccc1)N1C(=O)c2ccc(C(=O)Nc3ccccc3C(=O)O)cc2C1=O (configuration not stated)	-46	26	15	-28	11	-2
O=C(c1ccccc1)N1CCN(c2ncnc3sc4c(c23)CCC4)CC1	22	6	0	-4	5	85*
COc1ccc2[nH]c3c(c2c1)CCN1C(=O)C(CC(=O)NCCCn2ccnc2)C[C@H](C(=O)N2CCCCC2)[C@@]31CCc1ccccc1 (some centres not stated)	9	0	3	9	9	-14
O=C(O)CCN1C(=O)/C(=C/c2cn(-c3ccccc3)nc2-c2cccs2)SC1=S	-11	-4	-3	5	4	-2
CSc1nc(NCCN(C)C)c2sc3nc(-c4ccco4)c4c(c3c2n1)CCC4	19	-4	4	3	106*	-10
CSc1ncc(Cl)c(C(=O)Nc2ccccc2[N+](=O)[O-])n1	11	9	-15	7	-9	-26
CCc1cccc(CC)c1NC(=S)Nc1cccc(Cl)c1Cl	13	9	7	5	19	8
CC(=O)c1ccc(NC(=O)CSc2nc(Nc3ccccc3)nc(N3CCOCC3)n2)cc1	25	-16	16	-16	2	9
Cn1c(=O)oc2cc(S(=O)(=O)CCC(=O)Nc3ccccc3)ccc21	16	6	-1	1	12	9
O=C(CSc1nc2[nH]ncc2c(=O)n1-c1ccccc1)c1ccc2c(c1)OCCO2	7	1	-11	0	57*	17
CCCCC(=O)O[C@]1(C(=O)CO)CC[C@H]2[C@@H]3CCC4=CC(=O)CC[C@]4(C)[C@H]3[C@@H](O)C[C@@]21C	12	-10	57*	30	-6	19
COc1ccccc1CNc1nc(NCc2cccc(OC)c2OC)c2sccc2n1	19	x	13	-12	54*	48
CC(=O)Nc1ccc(N(CC(O)Cn2c3ccccc3c3ccccc32)S(=O)(=O)c2ccc(C)cc2)cc1 (configuration not stated)	0	10	4	-11	61*	29
CC[n+]1c(/C=C/c2ccc(N(C)C)cc2)ccc2ccccc21	-41	90*	-35	-13	49	u
O=C(c1ccc(S(=O)(=O)c2ccccc2Cl)c([N+](=O)[O-])c1)N1CCN(Cc2ccccc2)CC1	13	76*	34	-6	27	83
COc1ccc(C(=O)NC(=S)NNC(=O)[C@H]2C[C@@H]2c2ccccc2)cc1OC	21	-3	10	-15	61*	65
COc1ccc(NS(=O)(=O)c2cccc(C(=O)NC3CCC(O)CC3)c2)cc1 (configuration not stated)	14	12	-3	9	2	27
CC(C)(C)C1=CC(=Nc2ccccc2N)C=C(C(C)(C)C)C1=O	11	1	0	-1	12	4
SMILES	HIF-2a block	MITF TRPM1 inh	CF NFkB inh	KKLEB cytotox	Peg3 prom inh	Shn3 3UTR inh
CCC(=O)N/N=C/c1ccc(-c2ccc([N+](=O)[O-])cc2)o1	-50	-18	-16	6	-36	-17
O=S(=O)(Oc1ccc(Cl)cc1)c1cccc2cccnc12	-67	x	-2	-6	-34	-3
CN=c1scc(-c2ccco2)n1/N=C/c1ccc(O)c(O)c1	-126	2	-6	-6	-136	90*
CCCC(O)(c1ccc(Cl)cc1)C(CN1CCOCC1)c1ccc(Cl)cc1 (configuration not stated)	7	5	12	2	58*	26
Cc1nnc(SCC(=O)Nc2nccs2)n1N	-10	5	-3	17	-1	-9
Nc1cc(=O)[nH]c(SCCSc2cc(Cl)ccc2Cl)n1	19	49	8	1	54*	1
N#C/C(=C\C=C\c1ccccc1[N+](=O)[O-])c1nc(-c2ccc3c(c2)OCO3)cs1	-7	8	-7	-54*	18	-16
O=C(CN1CCN(C(=O)CNC(=O)c2ccc(N3CCCC3=O)cc2)CC1)Nc1cccc(F)c1	10	x	-23	5	-12	2
CCCCCCc1cc2cc(C(=O)Nc3ccc(OC)cc3)c(=O)oc2cc1O	16	9	52*	-57*	43	18
Cn1cccc1C(=O)NNC(=O)COc1ccc(C#N)cc1	5	-1	12	0	74*	-2
CC1(C)C=Cc2c(c3c(c4c(=O)c(-c5ccc(O)cc5)coc24)OC(C)(C)CC3)O1	-27	7	35	-21	63*	-17
CC(C)Cc1ccc(C(C)CC2=CCC(CN(C)C)C2=O)cc1 (configuration not stated)	-9	42	-9	2	101*	2
Cc1nn2c(N3CCN(C)CC3)cc(C(C)(C)C)nc2c1-c1ccccc1	12	-14	20	-20	59*	17
COc1cccc(CNc2ncnc3ccc(-c4c(C)noc4C)cc23)c1	-24	20	11	-33	-38	45
CN(C(=O)COC(=O)c1cnc(Cl)c(Cl)c1)C1CCCCC1	13	35	-3	-23	50	9
CCOc1ccccc1NC(=O)COC(=O)C(CC)c1ccccc1 (configuration not stated)	13	-6	-3	9	24	12

Bioassay records: PubChem BioAssay, several laboratories
